Data taken from PubChem BioAssay (Tox21).
“And” between values parts separate entries of the source, which are not always exact repeats. Equal values may be shown once. Records with an inconclusive call do not appear. Values without a mark were called inactive. The source made the active and inactive calls. The call rests on the fitted dose curve; in most records, active means well fitted cell-killing curve with a large enough effect in the repeat runs; inconclusive means weak or mixed curves, or effect the other way; inactive means no such curve, though single readings can be large or run the other way.

Test: qHTS assay to identify small molecule antagonists of the thyroid receptor (TR) signaling pathway - cell viability counter screen (AID 743064); further: nearly all actives have a fitted effect of over 50% in size
Details: GH3.TRE-Luc viability, CellTiter-Fluor, 24 h; series mostly up to 70.3 µM; activity change, negative = cytotoxic: at the top concentration
Source text: National Center for Advancing Translational Sciences [NCATS]
NIH Chemical Genomics Center [NCGC]
U.S. Environmental Protection Agency [EPA]
National Institutes of Environmental Health Sciences [NIEHS]
National Toxicology Program [NTP]
U.S. Food and Drug Administration [FDA]
Thyroid receptor (TR), a nuclear hormone receptor, plays an important role in development, proliferation, differentiation, metabolism, brain function, and cardiovascular system. […] To profile the Tox21 10K compound library in TR signaling, a cell-based GH3-TRE-Luc assay (GH3.TRE-Luc cell line, developed by the laboratory of Dr. Albertinka J. Murk, Wageningen University) was used to measure the inhibition of TR. GH3 (rat pituitary tumor) cells stably expressing a TR activity sensor consisting of two TR response elements and a luciferase reporter gene. The cytotoxicity of the Tox21 compound library against the GH3.TRE-Luc cell line was tested in parallel by measuring the cell viability using CellTiter-Fluor assay (Promega, Madison, WI) in the same wells.
Tox21 Assay Protocol Summary:
GH3.TRE-Luc cells were dispensed at 1500 cells/4 uL/well into 1536-well white solid bottom plates using a Multidrop Combi dispenser (Thermo Fisher Scientific Inc., Waltham, MA). After the assay plates were incubated at 37 C for 4 hours, 23 nL of library compound or DMSO controls was transferred to the assay plates by a pintool station (Kalypsys, San Diego, CA), followed by addition of 1 ul of T3 (1 nM, final concentration in the wells) to stimulate TR transactivation. The assay plates were incubated at 37 C for 23.5 h, and then 1 uL of CellTiter-Fluor reagent (Promega, Madision, WI) of measuring cytotoxicity was added to each well using a Bioraptr Flying Reagent Dispenser (FRD) workstation (Beckman Coulter, Indianapolis, IN, USA). The plates were incubated at 37C and 5% CO2 for additional 30 min, and fluorescence intensity was measured by a ViewLux plate reader (PerkinElmer, Shelton, CT).
On the % scale 0 is the no-effect control and ±100 the full control effect; potency means the concentration at half of the fitted maximal effect.

Compound | activity change, negative = cytotoxic | Potency
CC(C)OC(=O)C(O)(CC(=O)O)CC(=O)O | 9.24% | –
O=[N+]([O-])c1cccc(C(F)(F)F)c1 | 15.3% [at 95 µM] | –
C=C(C)c1cccc(C(=C)C)c1 | -2.52% | –
CCCC[P+](C)(CCCC)CCCC | 0.0306% [at 95 µM] | –
Cc1ccc(N/N=c2\c(=O)cc/c(=N\Nc3ccc(S(=O)(=O)O)cc3)c2=O)c(C)c1 | – | 61.1 µM (active)
Cc1cc(C(C#N)c2ccc(Cl)cc2)c(Cl)cc1NC(=O)c1cc(I)cc(I)c1O (stereo not given) | – | 23.7 µM (active)
CCOc1ccc2ccccc2c1C(=O)N[C@@H]1C(=O)N2[C@@H]1SC(C)(C)[C@@H]2C(=O)O | 12.2% [at 32.5 µM] | –
Nc1nc(N)nc(-c2cc(Cl)ccc2Cl)n1 | 15.7% | –
Clc1sc(Cl)c(Cl)c1Cl | -1.51% | –
CC(N=C(NC#N)Nc1ccncc1)C(C)(C)C (stereo not given) | 20.3% | –
O=[N+]([O-])c1ccc(O)cc1C(F)(F)F | – | 54.5 µM (active)
OC/C=C/CO | -5.94% | –
O=C(O)CCN(C1(C(=O)NO)CCCC1)S(=O)(=O)c1ccc(Oc2ccc(F)cc2)cc1 | -2.37% | –
O=C(/C=C/c1ccccc1)OC/C=C/c1ccccc1 | 11.8% | –
Oc1c(I)cc(Cl)c2cccnc12 | 24.9% | –
Cc1ccc(-c2ccccc2)cc1 | -8.76% | –
Cc1ccc(O)c(O)c1 | – | 29.8 µM (active)
O=C1C(c2[nH]c3ccc(S(=O)(=O)O)cc3c2O)=Nc2ccc(S(=O)(=O)O)cc21 | – | inactive
CC1(C)CCC[C@]2(C)[C@H]3CC(=O)O[C@]3(C)CC[C@@H]12 | -20.6% | –
CCCCC(CC)COC(=O)CCCCC(=O)OCc1ccccc1 (stereo not given) | 9.2% | –

Compound | activity change, negative = cytotoxic | Potency
O=C(O)Cc1ccccc1Nc1c(Cl)cccc1Cl | – | inactive
C#CC1(O)CC[C@H]2[C@@H]3CCC4=CCCC[C@@H]4[C@H]3CC[C@@]21C (stereo not given in full) | – | 30.6 µM (active)
COc1cc(/C=C/c2ccccc2)oc(=O)c1 | -1.49% [at 95 µM] | –
CCCCCCOC(=O)C(C)CC (stereo not given) | 18.6% | –
C=CC(=O)Nc1cc2c(Nc3ccc(F)c(Cl)c3)ncnc2cc1OCCCN1CCOCC1 | – | 5.31 µM (active)
c1cnccn1 | -15.3% [at 95 µM] | –
O=C1CCc2cc(OCCCCc3nnnn3C3CCCCC3)ccc2N1 | 16.5% | –
OC[C@@H](O)[C@@H](O)CO | -1.76% | –
CC1(C)CCC[C@]2(C)[C@H]3CCO[C@]3(C)CC[C@@H]12 | -0.924% | –
CC(C)CCCCCOC(=O)CCS | 10.6% | –
CCCCCCCCCCCCCCCC[N+](C)(C)CC | – | 5.96 µM (active) and 15.4 µM (active)
Oc1cc(Cl)cc(Cl)c1Cl | -23.6% [at 95 µM] | –
Cc1cccc(C(=O)O)c1O | 4.34% | –
O[C@@H]([C@H](O)[C@H](O)CBr)[C@H](O)CBr | – | inactive
C=CC(C)(CCC=C(C)C)OC=O (stereo not given) | -9.68% | –
O=C(/C=C/c1ccc(O)c(O)c1)O[C@@H](C(=O)O)[C@@H](OC(=O)/C=C/c1ccc(O)c(O)c1)C(=O)O | -24.2% | –
O=C1c2ccccc2C(=O)N1SC1CCCCC1 | – | 30.6 µM (active) and 21.7 µM (active)
Nc1ccc(Oc2ccc(Cl)cc2)cc1 | -29.2% | –
Cc1ccc(C)cc1 | 4.83% | –
CC1=Nc2ccccc2C1(C)C | -2.69% | –
